Measured values as given in ChEMBL document CHEMBL3988442, “University of Dundee, Small-Polar-MMV Screening Library” (2021).
In all, about 48,000 compounds went through this assay and about 13,000 (27%) showed an effect of 50% or more. Some of the results follow.

What follows are molecules tested on Wolbachia pipientis (assay: Anti-Wolbachia Cell-Based Screen). Settings: 5 µM.
Format: functional
Set-up: scale not given: in the data most compounds retested in dose-response had high values

Structure (SMILES)	Percent Effect [%]
Cc1[nH]/c(=N\C(=O)c2csc(NC3CC3)n2)sc1C	5.659
Cc1noc(C(C)C)c1C(=O)NCCCN1CCCCCC1=O	122
COc1ncccc1NC(=O)N1CCC(CN2CCOCC2)CC1	40.61
N#Cc1cccc(N2CCC3(CC2)Nc2ccccc2NC3=O)n1	-5.007
Cc1cnccc1N1CCCN(C(=O)CCCn2ccnc2C)CC1	-4.474
Cc1c[nH]c(CN2CCN(C)C3(CCC(=O)N(CC4CC4)CC3)C2)n1 (configuration not stated)	-1.954
FC(F)(F)Sc1ccc(NCc2nnc(C3CC3)o2)cc1	4.65
CN(CC(=O)N1CCCCC1c1nc(C(C)(C)C)cs1)C1CC1 (configuration not stated)	131.5
CCOCCN1CCN(Cc2nnc(C3CC3)o2)CC1CC (configuration not stated)	2.687
CCN1CC(CN(C)Cc2nc(-c3ccc(F)cc3F)oc2C)CC1=O (configuration not stated)	223.2
CC(COc1ccccc1)NCc1nncn1C1CCCCC1 (configuration not stated)	-38.9
COCCN1CCC(CN(CC2CCCO2)C(=O)CCNC(C)=O)CC1 (configuration not stated)	-5.608
O=C1N(Cc2cccc(F)c2F)CCCC1(O)CNCC1CCCCC1 (configuration not stated)	-14.65
COCc1cc(N(CC(F)F)C2CC2)n2ncnc2n1	-15.21
O=C1OC2(CCNCC2)CN1CC(=O)N1CCCC1c1nccs1 (configuration not stated)	1.843
CCN(CC)Cc1ccc(C(=O)NC2CCc3cc(F)ccc32)o1 (configuration not stated)	6.12
Cc1cc(CC(=O)NC2CCCN(c3ccccc3F)C2=O)n[nH]1 (configuration not stated)	95.19
NC(=O)N1CCC2(CCN(Cc3cccc(F)c3)CC2)CC1.O=C(O)C(F)(F)F	7.684
O=C(c1ccc(-n2cccn2)nc1)N1CCCC(c2cnccn2)C1 (configuration not stated)	143.5
O=c1n(CCSCc2ccccc2Cl)nc2ccccn12	6.647
Cc1n[nH]c(C2CN(C(=O)c3ccc(Cl)o3)CCO2)n1 (configuration not stated)	-21.06
O=C(Nc1ccc(-n2cccn2)c(F)c1)C1CCN(C(=O)C2CC2)CC1	-6.661

Structure (SMILES)	Percent Effect [%]
O=C(NCCOc1ncc(Cl)cc1Cl)c1cccnc1	0.5232
Cc1ccc(C(=O)NCC(C)Cn2cccn2)c(=O)[nH]1 (configuration not stated)	-11.2
N#Cc1ccccc1CN1CCC(c2nccn2CC(N)=O)CC1	-2.764
Cc1noc([C@@]23CCO[C@@H]2CCN(Cc2scnc2C)C3)n1.O=C(O)C(F)(F)F	105.3
CC1(C)CC1(C(=O)N1CC(c2cccnc2)C1)c1ccccc1F (configuration not stated)	-22.23
CNC(=O)C1(C)CN(c2nnc(C)c3ccccc23)CCO1 (configuration not stated)	101.8
O=C(NCc1cc[nH]n1)N1CCC(Oc2ccccc2Cl)CC1	-25.2
Cc1cnn(C2CCCN(C(=O)c3ccc(NC4CC4)nc3)C2)c1 (configuration not stated)	77.38
CNCC(=O)N1CCC(c2ccnc(Nc3ccc(C)cn3)n2)C1.Cl (configuration not stated)	-6.427
O=C(N1CCOCC1)N1CCOC[C@H](Oc2ccc(C(F)(F)F)cc2)C1	-17.33
CCn1nc(C)cc1C(=O)NCc1noc(C(C)(C)C)n1	104.1
COC(C(=O)N1CCN(c2cccc(Cl)c2)C(=O)C1)c1ccccc1 (configuration not stated)	-8.872
COC[C@@H]1CC[C@H]2[C@H](CCN2C(=O)c2ccncc2F)O1.O=C(O)C(F)(F)F	-6.773
CNC(=O)c1cc(-n2ccnc2-c2cnc(N(C)C)nc2)ccc1OC	-13
CC(C)Cc1cc(NC(=O)c2ccncc2)n(C)n1	97.89
COCCN1CCN(C(=O)c2ccc(COC)o2)[C@H]2CS(=O)(=O)C[C@H]21	7.213
Cc1cc(=O)[nH]c(SC(C)C(=O)N2CCCN(C3CCCC3)CC2)n1 (configuration not stated)	-14.72
CCNC(=O)[C@@H]1C[C@@H](NC(=O)c2ccsc2)CN1CCCSC	107.8
CCCN1CCC(CC(=O)NCc2cc(O)ncn2)CC1	-6.133
O=C(NCCNS(=O)(=O)C1CCCCC1)c1ccccc1	130.7
Cc1ccnc(OC[C@]23COC[C@H]2CN(C(=O)c2ccnn2C)C3)n1	78.09
Cc1cccc(CN2C[C@@H]3COC[C@]3(CNC(=O)N3CCCC3)C2)n1.O=C(O)C(F)(F)F.O=C(O)C(F)(F)F	5.948

Structure (SMILES)	Percent Effect [%]
Cc1nc(C)c(CCNC(Cc2ccncc2)C(F)(F)F)s1 (configuration not stated)	2.095
CC(C)CC(O)C1CCN(Cc2ccc(N(C)C)nc2)CC1 (configuration not stated)	7.143
CCc1cc(NC(=O)N2CCC(Oc3cccnc3)C2)n(C)n1 (configuration not stated)	-19.7
CSc1ccc(C(=O)N(c2ccc(F)cn2)C2CCOCC2)o1	4.022
CC(C)Cc1cc(CNC(=O)c2cccc3c2NCCC3)no1	2.864
CCc1cc(=O)[nH]c(NC2CCN(S(=O)(=O)c3ccccc3)CC2)n1	74.59
O=C1NCCCC12CCN(Cc1ccc(SC3CCCCC3)o1)C2 (configuration not stated)	4.336
CN(C)CCn1ccnc1C1CCN(C(=O)CCc2cccnc2)CC1	-5.205
O=C(NCc1ccc2c(c1)OCO2)[C@@H]1C=CCN1c1ncccn1	142.5
CCn1ncc2c1C(COC)CN(Cc1ccc(C)o1)C2 (configuration not stated)	99.39
Cc1nn(Cc2ccc(C(=O)NCCCN3CCOCC3)o2)c(C)c1Cl	123.2
CC(C)c1ccc(C(=O)O)cc1S(=O)(=O)Nc1ccc(=O)n(C)c1	-9.9
NS(=O)(=O)Cc1ccc(CNC(=O)NCC2CCOC2)cc1 (configuration not stated)	-4.862
CCN(C(c1cccnc1)c1ccc(F)c(F)c1)S(C)(=O)=O (configuration not stated)	5.552
Cc1nc(N2C[C@@H](CN3CCCCC3)[C@@H](CO)C2)c2sccc2n1	8.907
CCNC(c1cccnc1)c1ccc(F)cc1F (configuration not stated)	101.5
CC(C)N1C[C@H](NC(=O)c2coc(COc3cccc(F)c3)n2)[C@@H](O)C1	0.03825
Cc1ccsc1[C@@H]1CCN(C(=O)Cc2ccc(O)cc2)C[C@H]1O	-5.599
CCc1nc(NC(=O)Cc2csc(-c3nnc[nH]3)n2)sc1C	3.287
CCCc1ccc(OC23CCCN(CC2)C3)c(OC)c1 (configuration not stated)	112.6
CN(C)C(CNC(=O)c1nc(N2CCCC2)ncc1Cl)c1ccco1 (configuration not stated)	2.501
CC(=O)N[C@H]1CCN2C(=O)[C@@H](Cc3c[nH]c4ccccc34)NC(=O)[C@H]12	-9.075

Structure (SMILES)	Percent Effect [%]
COCCC(=O)N1CCC(c2ncncc2-c2ccnc(N)c2)C1 (configuration not stated)	107.7
COCC1CN(S(=O)(=O)Cc2ccc(C)cc2)Cc2c1cnn2C.O=C(O)C(F)(F)F (configuration not stated)	-11.46
Cn1ccnc1CN1C[C@@H](CN2CCCCC2)[C@@H](CO)C1	-0.1943
CCOC(C)c1noc(CN2CCN(c3nnc(C)s3)CC2)n1 (configuration not stated)	-0.8403
O=C(C1CCCO1)N1CCc2nnc(Cn3cccc3)n2CC1 (configuration not stated)	-14.83
COc1cc(CN2CCC3(CC2)[C@H](O)C[C@@H]3OCCO)ccc1F	8.427
Cc1cc(C)n(CC(C)NC(=O)C2(c3ccc(F)cc3)CC2)n1 (configuration not stated)	-1.516
Cc1nc(C)n(C2CCCN(C(=O)CCCn3ccnc3)C2)n1 (configuration not stated)	-10.35
COCc1noc(CN2C(=O)OC[C@@H]2C(C)C)n1	-2.73
CNc1nc(CNC(=O)Nc2ccccc2OC(C)C)cs1	-5.433
CCc1nc(CC(=O)N2CCC(C(=O)N3CCCCC3)CC2)cs1	9.16
O=C(NC1CCCN(c2ncccn2)C1)c1cn2ccccc2n1 (configuration not stated)	-4.664
Cc1cnc(N2CCC3(CC2)CC(NS(C)(=O)=O)CO3)nc1 (configuration not stated)	-15.37
Cc1c(NCCCOc2cccc(C#N)c2)cccc1C(N)=O	-5.343
NC(=O)c1cn[nH]c1C1CCCN1C(=O)c1ccccc1 (configuration not stated)	135.8
CN(CCc1ccccc1)Cc1nc(Cc2cccc(F)c2)no1	-15.79
CC(C)c1nc2c(n1C)CCN(CC(=O)Nc1cccnc1)C2	119.2
Cc1ccc2nc(C)cc(C(=O)N3C[C@H]4CCC[C@@]4(CO)C3)c2c1	-30.24
COC(C(=O)NCc1c(C)nc2cc(=O)[nH]n2c1C)c1ccccc1 (configuration not stated)	-2.131
CCC(CC)n1nc(C)cc1NC(=O)CC1CCOCC1	0.9076
Cc1nc(C2CCCN(C(=O)CO)C2)cc(N2CCOCC2)n1 (configuration not stated)	-8.444
CCc1nnc(NCc2cccc(OC)c2OC)o1	1.756

Structure (SMILES)	Percent Effect [%]
CN(C)C(C(=O)N1CCC(N2CCSCC2)CC1)c1ccccc1F (configuration not stated)	11.01
Cn1cccc1C(=O)N1CCC2(CCN(C(=O)c3cccnc3)C2)CC1.O=C(O)C(F)(F)F	51.82
O=c1[nH]c2nc(NC3CC3)ncc2c(=O)n1-c1ccc(F)cc1	8.247
CC(C)c1nccn1-c1cncc(C2CCCN(C3CCCCC3)C2)n1 (configuration not stated)	98.48
Cc1cccc(C(=O)N2CCSCC2)c1NC(=O)c1cccnc1	-13.65
Cc1cc(CN2CCCC2c2c(C)nn(C)c2Cl)no1 (configuration not stated)	7.779
CCOc1ccc(C(=O)N(Cc2cnn(C)c2)C(C)C)cc1OCC	111.9
Cc1cccc(N2CCc3ncc(CNc4ccccn4)n3CC2)n1.O=C(O)C(F)(F)F.O=C(O)C(F)(F)F	88.27
COc1ccc(NC(=O)Nc2cnc(N3CCN(C)CC3)nc2)cc1Cl	89.39
Cn1ccnc1-c1ccc(NCCC2COc3ccccc3O2)nn1 (configuration not stated)	7.675
CS(=O)(=O)N1CCC(c2nnc(CN3CCCC3)n2C2CC2)CC1	-12.66
C=C(C)CN(CC)Cc1nc(C2CC2)no1	1.764
CC(C)[C@H](NC(=O)NC1CCS(=O)(=O)C1)C(=O)NCc1ccccc1Cl (some centres not stated)	-0.7444
CN(Cc1cccc(C(N)=O)c1)CC1CCCN1c1cccnn1 (configuration not stated)	103.6
O=C(NCCc1ccccc1)N1CC[C@@H]2CNS(=O)(=O)[C@@H]2CC1	-17.14
Cc1cc(C2CCCN(CC(=O)Nc3nc4c(s3)CCC4)C2)n[nH]1 (configuration not stated)	7.579
Cc1cccc(NS(=O)(=O)c2cnn(C)c2)c1C#N	-6.698
O=C(NCCO)c1coc(Cn2cnc3ccccc32)n1	-7.13
OC1COCCN(Cc2cccc(N3CCOCC3)c2)C1 (configuration not stated)	-7.923
